Source: PubChem BioAssay AID1570 (National Center for Advancing Translational Sciences (NCATS), 2009)
Results filed as inconclusive are left out. A call without a number means that no potency is given here. Activity calls are given as the source filed them. The call rests on the fitted dose curve; in most records, active means well fitted inhibition curve with a large enough effect; inconclusive means small, poorly fitted or top-dose-only effect, or effect the other way; inactive means flat fitted curve, though single readings scatter.

Target: Thyroid hormone receptor beta (Homo sapiens) (UniProt P10828)
Sequence (P10828 whole entry, looked up): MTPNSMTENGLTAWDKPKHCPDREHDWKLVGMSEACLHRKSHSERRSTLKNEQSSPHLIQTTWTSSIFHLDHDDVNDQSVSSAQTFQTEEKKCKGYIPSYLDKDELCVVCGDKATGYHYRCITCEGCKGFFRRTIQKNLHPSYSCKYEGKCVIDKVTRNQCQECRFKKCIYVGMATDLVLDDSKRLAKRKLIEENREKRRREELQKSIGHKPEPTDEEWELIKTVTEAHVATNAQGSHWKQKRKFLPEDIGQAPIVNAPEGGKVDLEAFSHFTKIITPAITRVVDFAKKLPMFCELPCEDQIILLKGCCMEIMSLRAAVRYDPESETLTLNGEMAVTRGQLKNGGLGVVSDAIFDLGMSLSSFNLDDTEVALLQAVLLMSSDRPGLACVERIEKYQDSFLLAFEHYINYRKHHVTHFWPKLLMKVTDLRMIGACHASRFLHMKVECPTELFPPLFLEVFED
Experiment: Concentration Response Confirmation Assay for Inhibitors of the Interaction of Thyroid Hormone Receptor and Steroid Receptor Coregulator 2, Fluorescein Fluoroprobe
From the text: NIH Molecular Libraries Probe Production Network [MLPCN] NIH Chemical Genomics Center [NCGC] MLPCN Grant: DK058080 Assay Provider: R. Kip Guy, St. Jude Children's Research Hospital NCGC Assay Overview: Thyroid receptor (TR) regulates many homeostatic processes including basal metabolism, cardiovascular function, body weight, and lipid trafficking. TR modulators are potential therapeutics for obesity and hyperlipidemias but current thyroid analogs have undesirable side effects, particularly cardiac stimulation. To identify inhibitors that specifically prevent the interaction of TR with the steroid receptor coregulator 2 (SRC2), a fluorescence polarization assay was screened (Arnold et al., 2006). […] Small molecule inhibitors that block the interaction of TR and SRC2 are detected by a decrease in fluorescence polarization. […]
NCGC Assay Protocol Summary: Five uL/well 0.6 uM TRbeta and 20 nM SRC2 Fluorescein in protein buffer (20mM Tris hydrochloride, 100mM NaCl, 10% glycerol, 1mM EDTA, 0.01% NP-40, 1mM DTT, 1uM T3 and 5% DMSO) was dispensed into black solid 1536-well plates (Grenier) using a solenoid-based dispenser. […] The plates were read by an Envision (Perkin Elmer) to detect fluorescence polarization of SRC2 Fluorescein (480 nm excitation and 535 nm emission). […]

Row | Structure (SMILES) | Potency
1 | CCn1nc(-c2cccs2)nc2c(=O)n(C)c(=O)nc1-2 | inactive
2 | COP(=S)(OC)Oc1ccc([N+](=O)[O-])cc1 | 14.1 µM (active)
